In PubChem BioAssay AID1345082 (National Center for Advancing Translational Sciences (NCATS), 2018) one finds Potency data, which are given here for 98 compounds.

Screen size: about 94,000 compounds; about 4,000 (4.3%) were called active. Where a call stands in place of a potency, no number is given. Roughly 29% stayed inconclusive and do not appear here. This is one part of a sample in which actives are shown more often than they occur. Calls follow the shape of the dose curve; as a rule, active = well fitted inhibition curve with a large enough effect; inconclusive = small, poorly fitted or top-dose-only effect; inactive = no such curve, though single readings can be large or run the other way.
Potency is read from the fitted curve at half-maximal effect.

This test can be described thus: Cytotoxic Profiling in NIH 3T3 Cell Line of Diverse Libraries Using Quantitative High-Throughput Screening. Also: nearly all actives have a fitted effect of over 55% in size. Particulars: NIH 3T3 viability, CellTiter-Glo ATP luminescence, 48-72 h; series mostly up to 96.7 µM. The essentials: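 Mouse fibroblast NIH 3T3 cells, 400 per well, received compound via pintool and were incubated for 48 or 72 hr prior to CellTiter-Glo ATP luminescence measurement.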
For `CCCN(CC1CCOC1)C(=O)Nc1cc(F)ccc1F` (stereo not drawn), the Potency result is “inactive”.

Regarding `COc1ccc(S(=O)(=O)N2C[C@@H](Oc3ccccc3)C[C@@H]2C(=O)N2CCOCC2)cc1`, the Potency result was “inactive”.

As to `Cn1ncc2c(C(=O)NCC#N)cc(-c3cccc(C(F)(F)F)c3)nc21`, the Potency result is “inactive”.

Take `CC(C)C(=O)N1CCC2(CC1)OC(=O)N(Cc1ccccc1F)C2(C)c1ccccc1` (stereo not drawn): the Potency is 44.7 µM (active).

As for `COc1cccc(S(=O)(=O)N2CCC3(CC2)CC2C(=O)NCCN2C3)c1` (stereo not drawn), the Potency result is “inactive”.

As to `COc1cc(SC)ccc1C(=O)N[C@@H]1C=C(C(=O)N[C@@H](Cc2cccs2)C(N)=O)C[C@@H](O)[C@@H]1O`, the Potency result is “inactive”.

On to `CCOc1ccccc1CN1CCc2nc(N3CCN(C)CC3)[nH]c(=O)c2CC1`, for which the Potency result was “inactive”.

As for `O=C1Nc2ccccc2CC12CCN2Cc1cncs1` (stereo not drawn), the Potency result was “inactive”.

Regarding `COc1cccc(C(=O)N2CCC(c3nn(-c4ccccc4)c(=O)[nH]3)CC2)c1`, the Potency result is “inactive”.

Regarding `COc1ccc(C(=O)N2CCC(C(=O)N3CCC(N4CCOCC4=O)CC3)CC2)cc1`, the Potency entry was “inactive”.

With `COc1ncccc1-c1cc(-c2cn[nH]c2)c2cncn2c1`, the Potency is 70.8 µM (active).

Take `CC#CCN1C(=O)NC(CCc2ccccc2)(C2CCN(Cc3ccccc3-c3ccco3)CC2)C1=O` (stereo not drawn): the Potency result is “inactive”.

For the compound `COc1ccccc1Nc1ccnc(N2CCC(N[S+](=O)([O-])c3cccs3)CC2)n1`, the Potency was 31.6 µM (active).

`Cc1nc(C(=O)N2CC[C@H](N3CCN(C)CC3)[C@H](CCCO)C2)cs1`: the Potency entry was “inactive”.

Regarding `Cc1cccc(Nc2nc(N)nc(CN3CCC4(CC3)OCCCC4O)n2)c1` (stereo not drawn), the Potency entry is “inactive”.

As to `COc1cccc(CNC(=O)c2cc(-c3ccc(Cl)nc3)nc3c2cnn3C)c1`, the Potency entry was “inactive”.

In the case of `CCOc1cc(=O)n2c(c1C(=O)NCCc1ccccc1)CCCCC2`, the Potency entry was “inactive”.

On to `CC1(C)[C@H](Cc2cc(CC3CCCCC3)on2)C[C@@H]1NC(=O)C1CCC1`, for which the Potency was 39.8 µM (active).

Regarding `COc1ccc(CNC(=O)CC[C@H]2CNC(=O)[C@@H]3[C@@H](CCN3C3CCOCC3)N2C)cc1`, the Potency result was “inactive”.

Turning to `CC(C)(C)CC(=O)NC1CCN(c2cnn(CC3CC3)c(=O)c2)CC1`, the Potency entry was “inactive”.

`CC(=O)N1CCN(C(=O)c2cc(-c3cccc(F)c3)nc3c2cnn3C)CC1`: the Potency result is “inactive”.

For `COCCN1CCCN(C(=O)c2ccccc2Cl)c2ccccc21`, the Potency result is “inactive”.

In the case of `O=C(c1ccccc1F)N1CCC(c2nc(C3CCOCC3)no2)CC1`, the Potency result is “inactive”.

For `COc1ccccc1C(=O)N1CCC2(CC1)C(=O)Nc1ccccc12`, the Potency entry is “inactive”.

On to `COc1ncccc1Nc1ncc(-c2ccccc2)c2c1OCC2`, for which the Potency result was “inactive”.

In the case of `Cn1c([C@H]2CCN(C3CCOCC3)C2)nc2ccccc21`, the Potency result is “inactive”.

With `Cc1nc(C)c(C(=O)N2CCC(Oc3ccccc3-c3nc(-c4ccccc4)no3)C2)s1` (stereo not drawn), the Potency is 39.8 µM (active).

On to `COc1ccc(NC(=O)N2CCCC(Cc3noc(-c4ccccc4)n3)C2)cc1` (stereo not drawn), for which the Potency is 35.5 µM (active).

As to `CC(C)NC(=O)C1CCC(=O)N1C1CCN(C(=O)c2ccc3c(c2)OCO3)CC1` (stereo not drawn), the Potency entry is “inactive”.

Turning to `O=C(Nc1cc(F)ccc1F)N1CCC(Oc2ncccc2C(=O)N2CCCCC2)C1` (stereo not drawn), the Potency result is “inactive”.

With `CC(=O)N1CCN(C(=O)C[C@@H]2c3nc(NC(=O)c4cccs4)sc3C[C@@H]3[C@](C)(CO)[C@H](O)CC[C@]32C)CC1`, the Potency entry was “inactive”.

As for `CN(C)C(=O)C1CN(C(=O)C2CCCC2)CC12CCOCC2` (stereo not drawn), the Potency entry was “inactive”.

For `CN(CCO)CC1(O)CCCN(Cc2ccccc2F)C1=O` (stereo not drawn), the Potency result is “inactive”.

Turning to `CC(C)(C)NC(=O)N1CCCC(c2nc(CCOCC3CCOCC3)no2)C1` (stereo not drawn), the Potency result was “inactive”.

With `Cc1ccc(-c2cccc(CN3CCCC(NC(=O)c4ccc(Cl)cc4)C3)c2)cc1Cl` (stereo not drawn), the Potency entry is “inactive”.

For `Cc1ccc2c(c1)C(C[C@H]1CN(C(=O)NC(C)C)CC[C@H]1CC(=O)O)=NCC2`, the Potency entry is “inactive”.

For the compound `Cc1ccccc1C(=O)N1CCC2(CC1)OCC(C(=O)N1CCOCC1)N2C(=O)c1cccc(F)c1` (stereo not drawn), the Potency result is “inactive”.

As to `O=C1NC2(CCCN([S+](=O)([O-])c3ccccc3)C2)COc2ccccc21` (stereo not drawn), the Potency was 22.4 µM (active).

Take `Cc1[nH]ncc1CNC(=O)C1CCN(c2cnn(CC3CC3)c(=O)c2)C1` (stereo not drawn): the Potency result is “inactive”.

On to `Cc1oc(-c2cccc(Oc3ccccc3)c2)nc1CN1CCOC(CCN)C1` (stereo not drawn), for which the Potency is 25.1 µM (active).

For `Cc1cccc(C)c1-c1nc(C(=O)NCc2ccc(F)cc2)n2ccccc12`, the Potency result was “inactive”.

For the compound `Cc1cnc(C2CCC2)n1CCNS(=O)(=O)c1cc(F)ccc1F`, the Potency entry was “inactive”.

Turning to `O=C(N1CCN(c2cc(-c3ccc(Cl)cc3)[nH]n2)CC1)C1(c2ccccc2)CC1`, the Potency was 35.5 µM (active).

As to `COCCN1CCN(C(=O)[C@@H]2Cc3cn(C)c4cccc(c34)[C@H](CC(C)C)N2)CC1`, the Potency entry was “inactive”.

`Cc1ccc(CN2CCOC[C@H]2c2ncc(-c3cccc(F)c3)[nH]2)cc1`: the Potency was 79.4 µM (active).

As for `COc1cccc(CN2CC3(C2)C(=O)N(Cc2ccccc2F)C(=O)[C@@H]2C[C@@H](O)CN23)c1`, the Potency entry was “inactive”.

As to `COCCn1c2c(c(=O)n1-c1ccccc1)CCN(Cc1cccc(C#N)c1)C2`, the Potency is 100 µM (active).

With `O=C(c1nc(-c2cccnc2)c2cnccn12)N1CCN(c2ncccn2)CC1`, the Potency result is “inactive”.

In the case of `CC(C)CN1CCOC[C@H](Oc2ccc(S(C)(=O)=O)cc2)C1`, the Potency result was “inactive”.

For `O=C(NCc1ccccc1)c1ccc2nnc(C3CC3)n2c1`, the Potency result was “inactive”.

On to `Cc1ccc2c(c1)nc1n2[C@@H](CNC(=O)c2ccccc2)COC1`, for which the Potency result was “inactive”.

`CCOc1ncccc1CNC(=O)c1cc(S(N)(=O)=O)ccc1F`: the Potency entry was “inactive”.

As for `O=C(CN1CCC2(CC1)NC(=O)CC2C(=O)O)NCCc1ccc(F)cc1` (stereo not drawn), the Potency entry was “inactive”.

Consider `Cn1cccc1C(=O)N1CCCC(c2nc(-c3ccccc3)no2)CCNC(=O)CC1` (stereo not drawn), for which the Potency result is “inactive”.

Consider `CC[C@H]1CN(C(=O)Nc2ccccc2)CC[C@H]1CC(=O)Nc1ccccc1`, for which the Potency result is “inactive”.

With `COc1cc(F)ccc1-c1ccnc2nc(C(C)C)nn12`, the Potency entry is “inactive”.

As to `Cc1noc(C2CC3(CCN(C(=O)c4sc(C)nc4C)CC3)CN2C)n1` (stereo not drawn), the Potency entry is “inactive”.

Regarding `O=C(NCc1ccncc1)C1CC(=O)N(c2n[nH]c3ccccc23)C1` (stereo not drawn), the Potency entry is “inactive”.

For the compound `Cc1nn(CCC#N)c(C)c1[C@@H]1C=C[C@@H](NS(=O)(=O)c2ccccc2)C1`, the Potency was 25.1 µM (active).

Consider `CC1=C[C@@H](CNC2CC2)[C@H](C(C)C)C[C@H]1Cc1nnc(-c2ccc(C)cc2)o1`, for which the Potency was 39.8 µM (active).

Take `Cc1ccc(CNC(=O)C2CCN(C(=O)c3ncn4c3COC(c3ccc(F)cc3)C4)CC2)cc1` (stereo not drawn): the Potency result is “inactive”.

Regarding `Cc1noc(-c2ccccc2OC2CCN(C(=O)c3cnccc3C)C2)n1` (stereo not drawn), the Potency entry is “inactive”.

`CN1C(=O)CC[C@]2(C(=O)NCc3ccc4c(c3)OCO4)CCCC[C@@H]12`: the Potency result was “inactive”.

On to `Cc1nn2c(c1-c1ccnn1C(C)C)N(CC1CCOCC1)CCC2`, for which the Potency was 31.6 µM (active).

For `COc1cccc(NC(=O)Cn2c(-c3ccccc3)nc(C)cc2=O)c1`, the Potency result is “inactive”.

In the case of `COc1ccc(-c2[nH]nc3ncc(-c4cn[nH]c4)nc23)cc1F`, the Potency result is “inactive”.

`CNC(=O)[C@@H]1[C@H]2CN(C3CCCCCC3)CCN2C[C@H]1c1ccccc1`: the Potency entry was “inactive”.

As to `COCCn1c(C)cc(C(=O)N2CCCCCCNC(=O)CC2)c1C`, the Potency result was “inactive”.

Consider `COc1ccc(NC(=O)O[C@@H]2CO[C@H]3[C@@H]2OC[C@@H]3NC(=S)Nc2cccc3ccccc23)cc1`, for which the Potency result is “inactive”.

With `COc1ccc(-c2cccc(C(=O)N3CCC(NC(=O)c4ccc(C(F)(F)F)cc4)CC3)c2)nn1`, the Potency entry was “inactive”.

Consider `O=C(NCc1ccc2c(c1)OCO2)C1CN(C2CCCCC2)C(=O)N1` (stereo not drawn), for which the Potency entry is “inactive”.

As for `O=C(c1ccoc1)N1CC(Oc2ccc(-c3nc(-c4ccccc4)no3)cc2)C1`, the Potency result was “inactive”.

On to `Cc1nn(-c2ccccc2)c2c1C(C(C)C)N(C1CN(C(=O)c3ccc(Cl)nc3)C1)C2=O` (stereo not drawn), for which the Potency result is “inactive”.

`CC1(C)[C@H](Cc2cc(CN3CCCCC3)on2)C[C@@H]1NS(C)(=O)=O`: the Potency result is “inactive”.

Regarding `COCC1CN(C(C)=O)CC12CCN(C(=O)C1CC=CCC1)CC2` (stereo not drawn), the Potency entry was “inactive”.

Turning to `CN1CCCN(C(=O)c2ccoc2)c2ccccc21`, the Potency result was “inactive”.

With `Cc1ccc(-c2nnc3ccc(-c4ccoc4)nn23)nc1`, the Potency was 100 µM (active).

As for `CCCOC(=O)N1CCCC(c2nccn2CCCN(C)C)C1` (stereo not drawn), the Potency result was “inactive”.

`COc1ccccc1N1CCN(C(=O)C2CCCN(C(=O)c3ccccc3)CCC(=O)NCC2)CC1` (stereo not drawn): the Potency entry was “inactive”.

Consider `O=C(C1CCN(Cc2ccccc2-c2ccccc2F)CC1)N1CCC(c2ccccc2)CC1`, for which the Potency was 31.6 µM (active).

Consider `COc1ccccc1-c1cc(-c2cn[nH]c2)c2cncn2c1`, for which the Potency was 50.1 µM (active).

As for `Cc1ccc(-c2ccc3nnc(CNC(=O)c4ccncc4)n3n2)cc1C`, the Potency entry was “inactive”.

With `C=CCC1(C(=O)O)CCCN(Cc2cn[nH]c2C(=O)O)C1` (stereo not drawn), the Potency result was “inactive”.

For `CC1(C(=O)NCC2CCCO2)CCCc2cnc(Nc3ccccc3)nc21` (stereo not drawn), the Potency result is “inactive”.

Consider `CC(=O)NC1(C)CCN(Cc2cccc(-c3ccc(C(=O)c4ccccc4)cc3)c2)C1` (stereo not drawn), for which the Potency was 35.5 µM (active).

Turning to `Cc1ccccc1CNC(=O)CN1C(=O)C2(CCNCC2)Nc2ccccc21`, the Potency entry is “inactive”.

Consider `COC(=O)c1ccc(CN2C(=O)[C@@H]3C[C@@H](O)CN3C3(CN(Cc4cccc(F)c4)C3)C2=O)cc1`, for which the Potency entry was “inactive”.

Take `CC(=O)c1cccc(NC(=O)Cn2c(-c3ccc(Cl)cc3)nc(C)cc2=O)c1`: the Potency entry is “inactive”.

Take `COc1ccc(C(=O)Nc2cccc(-c3nnc4n3CCCC4)c2)cc1`: the Potency entry is “inactive”.

In the case of `Cc1ccc(OCCC2CCN(C(=O)c3cnccc3C)C2)cc1` (stereo not drawn), the Potency result is “inactive”.

Consider `CCCc1nc(NCC(c2ccccn2)N2CCOCC2)c2cnn(C)c2n1` (stereo not drawn), for which the Potency result was “inactive”.

With `O=S(=O)(NCC1CNCCOC1)c1ccc(F)c(F)c1F` (stereo not drawn), the Potency result was “inactive”.

As to `Cn1c(=O)n(C)c2cc(S(=O)(=O)N[C@@H]3CCOC[C@H]3O)ccc21`, the Potency entry was “inactive”.

On to `COc1ccccc1C(=O)N1CCCN(CCc2ccccc2)c2ccccc21`, for which the Potency was 31.6 µM (active).

On to `O=C(Nc1cccc(Cl)c1)[C@@H]1C[C@H](c2ccc(F)cc2)N([S+](=O)([O-])C2CC2)C1`, for which the Potency is 79.4 µM (active).

In the case of `Cc1cccc(C(=O)N2CCC(Oc3ccc(-c4noc(C(C)C)n4)cc3)C2)c1` (stereo not drawn), the Potency entry is “inactive”.

For the compound `Cc1cnc(CCNS(=O)(=O)Cc2ccccc2F)n1Cc1ccccc1`, the Potency entry was “inactive”.

For the compound `O=C(CCc1conc1-c1ccccc1)NCc1ccco1`, the Potency entry was “inactive”.
